Measured values published in PubChem BioAssay AID2018 (Sanford-Burnham Center for Chemical Genomics, 2009).
The whole screen tested about 1,200 compounds, of which about 600 (50%) were called active. The set was probably picked from earlier hits. Some of the results follow. Entries with a potency or affinity are not part of this list. A number with no mark means an inactive call. No stated cut-off is given here; in the data, active means inhibition above about 42%; inactive means the rest.

Molecular target: SUMO-conjugating enzyme UBC9 (Homo sapiens) (UniProt P63279)
Sequence (P63279 whole entry, looked up): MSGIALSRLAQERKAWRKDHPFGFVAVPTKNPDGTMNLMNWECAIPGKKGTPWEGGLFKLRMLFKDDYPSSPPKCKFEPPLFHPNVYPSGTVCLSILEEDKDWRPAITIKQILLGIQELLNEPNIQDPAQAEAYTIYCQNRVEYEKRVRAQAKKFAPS
Test: SUMOylation inhibitor hit validation, confirmation, SUMOylation inhibitor project, biochemical, AlphaScreen (AID 2018)
Conditions: AlphaScreen in vitro SUMOylation assay; at 35 µM; stronger effect = higher value

| Structure (SMILES) | inhibition |
| --- | --- |
| NCCc1ccc(O)c(O)c1 | -6.3% |
| N#CC1=C(N)Oc2n[nH]c(-c3cccs3)c2C1c1cccs1 (centres undefined) | 33.5% |
| CCOc1cc2c(C#N)c(N3CCCCC3)nc(N)c2c(N)n1 | 101% (active) |
| Cc1ccc(-n2c(SCC(=O)N/N=C/c3ccccc3C(=O)O)nnc2-c2ccc(Cl)cc2)cc1 | 3.5% |
| NC(=O)N/N=C/c1ccc2cccc(OCc3ccccc3)c2n1 | 31.5% |
| COc1ccc(-n2c(N)c(C(=O)NCc3ccco3)c3nc4ccccc4nc32)cc1OC | 33.2% |
| Oc1oc(-c2ccccc2)nc1C=Nc1cccc2ccccc12 | -77.5% |
| O=C(NCc1ccccc1)Nc1cccn(Cc2ccccc2)c1=O | 3.6% |
| Cc1nc2ccccc2c(=O)n1/N=C/c1ccc(O)c(O)c1O | 81.7% (active) |
| COc1ccc(-c2ccnc3nc(/N=C/N(C)C)nn23)cc1 | -8.3% |
| COc1ccccc1/C=N/NC(=O)c1ccc(CN2C(=O)c3cccc4cccc2c34)cc1 | -17.1% |
| CC1(C)CC(=O)C2=C(C1)Nc1[nH]c(=S)[nH]c(=O)c1C2c1ccccc1 (centres undefined) | 12.7% |
| O=[N+]([O-])c1c(NCCCO)cc(Sc2ccc(Cl)cc2)c2nonc12 | 42.6% (active) |
| O=C(Nc1ccc(Cl)c(Cl)c1)Nn1cnnc1 | -10.6% |
| Cc1cc(=O)n2[nH]c(N)c(N=Nc3ccccc3)c2n1 | 23.6% |
| O=C(CSc1nnc(-c2ccco2)c(-c2ccco2)n1)c1ccccc1 | 76.2% (active) |
| O=c1c2cc(N3CCOCC3)ccc2[nH]c(=S)n1Cc1ccccn1 | 2.9% |
| Cc1nn(-c2ccccn2)c2c1C(=O)C(Br)CC2 (centres undefined) | 97.2% (active) |
| Cc1nn(-c2ccccc2)c2c1C(c1ccc(F)cc1)C(C#N)=C(N)O2 (centres undefined) | 0% |
| CCc1ccc2c(c1)c1nc(C)sc1n2CC | 20.9% |
| COc1cc2cc(NC(C)=O)cc(NCc3ccccc3)c2cc1OC | 50.6% (active) |
| Cc1c(C(=O)O)c(C(=O)O)nc2ccc(N3CCOCC3)cc12 | -17.6% |
| Cc1oc2c(c(C)cc3oc(=O)c(CC(=O)N[C@@H](C)C(=O)O)c(C)c32)c1C | -7% |
| COc1ccc(CCN2Cc3c(cccc3[N+](=O)[O-])C2=O)cc1OC | -5.8% |

| Structure (SMILES) | inhibition |
| --- | --- |
| Nc1cccc2cnccc12 | 45.1% (active) |
| COc1ccc2nc3ccccc3nc2c1N | 66.5% (active) |
| O=c1c2ccccc2nc(/C=C/c2cccnc2)n1Cc1ccccc1 | 98.2% (active) |
| COCCn1c(-c2cccs2)csc1=Nc1cccnc1 | 12.7% |
| Cc1cc2c(N)cccc2nn1 | 101% (active) |
| Nc1ccc(N2CCN(CCCCN3C(=O)C4CCCN4C3=O)CC2)cc1 (centres undefined) | 29.6% |
| NC(=O)C1CCN(C2=C(NS(=O)(=O)c3ccccc3)C(=O)c3ccccc3C2=O)CC1 | 35.9% |
| CC1=CC(C)(C)N2C(=O)C(=Nc3ccc(O)cc3)c3cccc1c32 | 95.8% (active) |
| COc1ccccc1CCn1c(N)c(C#N)c2nc3ccccc3nc21 | 22.4% |
| CCOCCCNC1=C(Cl)C(=O)c2ccccc2C1=O | 90.1% (active) |
| CCOC(=O)c1nn(-c2ccc3c(c2)CCN3C(C)=O)cc1O | 16.7% |
| CC(=O)c1ccc(N2CCN(C(=O)c3cccs3)C(C)C2)c(F)c1 (centres undefined) | 14.2% |
| CCn1c2ccccc2c2c3ncc4cccn4c3ccc21 | -74.8% |
| Cc1[nH][nH]c(=O)c1C(c1ccc(-c2ccc(F)cc2)o1)c1c(C)[nH][nH]c1=O | 59.6% (active) |
| O=c1[nH]cc(I)cc1I | 8.4% |
| CCc1ccc(OCC(=O)N/N=C2\CC(=O)c3ccccc32)cc1 | 100% (active) |
| O=[N+]([O-])c1cc2c(cc1CN1CCN(CCOCCO)CC1)OCO2 | 12.3% |
| CCOC(=O)c1ccc(N2C(=O)c3n[nH]c(-c4ccco4)c3C2c2ccc([N+](=O)[O-])cc2)cc1 (centres undefined) | 34.2% |
| Cn1c(CNc2ccc(O)cc2)nc2ccccc21 | 16.9% |
| CC1CCN(C2=C(NS(=O)(=O)c3ccc(Br)cc3)C(=O)c3ccccc3C2=O)CC1 | 94% (active) |
| CCOc1cc(CNc2ccc(N3CCN(C(C)=O)CC3)cc2)cc(Br)c1OC | 45.3% (active) |
| Fc1cccc(Cl)c1C1Nc2cccc3cccc(c23)N1 | 53.9% (active) |
| COC1=C(Nc2ccc(O)cc2)C(=O)c2ccccc2C1=O | 74.4% (active) |
| Cc1nc2ccc(-c3nc4cc(N)ccc4o3)cc2[nH]1 | -11.6% |

| Structure (SMILES) | inhibition |
| --- | --- |
| CC1=NN(c2ccc(F)cc2)C(=O)C1C(c1cccc(O)c1)c1c(C)[nH]n(-c2ccc(F)cc2)c1=O (centres undefined) | 89.4% (active) |
| NS(=O)(=O)c1ccc(-c2ccc(/C=C3\NC(=S)NC3=O)o2)cc1 | 70.9% (active) |
| O=[N+]([O-])c1ccc(-c2ccc(C=Nc3cccc4ccccc34)o2)cc1 | 58.3% (active) |
| O=C(O)/C=C/c1cn(-c2ccccc2)nc1-c1cc2ccccc2o1 | 10.4% |
| CCOc1c(Br)cc(/C=C2\C(=O)N(CCC#N)N=C2C)cc1OC | 8.8% |
| O=C(CSc1nnc(SCc2ccccc2)s1)N/N=C/C=C\c1ccco1 | 65% (active) |
| Cc1ccc(S(=O)(=O)NNC(=O)Nc2cccc3ccccc23)cc1 | 9.6% |
| CCOC(=O)COc1nc(-c2ccco2)cc(-c2ccco2)c1C#N | -28.4% |
| CC(C)c1ccc(S(=O)(=O)/N=C2/C=CC(=O)c3ccccc32)cc1 | 102% (active) |
| C=CCn1c(N)c(C(=O)NCC2CCCO2)c2nc3ccccc3nc21 (centres undefined) | -9.9% |
| CN(CCC#N)C(=O)COC(=O)c1c2c(nc3ccccc13)/C(=C/c1ccco1)CC2 | 43.2% (active) |
| COc1cccc(/C=N/NC(=O)C(=O)N/N=C/c2cccc(OC)c2O)c1O | 98.6% (active) |
| CCN(c1ccccc1)S(=O)(=O)c1ccc(Cl)c(NC(=O)COC(=O)c2cc(O)c3ccccc3c2O)c1 | 73% (active) |
| O=C(O)c1cc(-c2ccco2)nn1-c1ccc(Cl)cc1 | 54.7% (active) |
| O=C(CNc1cccc2ccccc12)c1ccc([N+](=O)[O-])cc1 | 26.3% |
| COc1ccc(S(=O)(=O)Nc2ccc(O)c3ccccc23)cc1 | 48.3% (active) |
| N#C/C(=C/c1ccc(-c2ccccc2)o1)c1nc(-c2cccs2)cs1 | -4.5% |
| CCOc1ccc(C2C=C(c3ccccc3)Nc3ncnn32)cc1 (centres undefined) | 13.5% |
| CCc1ccc(NC(=S)Nc2cccc3cnccc23)cc1 | 69.6% (active) |
| CCc1cc2c(=O)c(Oc3ccccc3F)c(C)oc2c(CN(C)C)c1O | -4.3% |
| O=C(CNc1cccc2ccccc12)N/N=C/c1ccc([N+](=O)[O-])cc1 | -19.8% |
| COc1cccc(NC(=S)Nc2cccc3ccccc23)c1 | 30.7% |
| Cc1c(N=C2C=CC(=O)c3ccccc32)c(=O)n(-c2ccccc2)n1C | 102% (active) |
| COCCNC(=O)c1c(N)n(CCC2=CCCCC2)c2nc3ccccc3nc12 | 4.1% |

| Structure (SMILES) | inhibition |
| --- | --- |
| O=C1OC(Nc2ccc3ncccc3c2)c2ccccc21 (centres undefined) | 2.1% |
| COc1ccc(N2C3=C(CC4=C2CCCC4=O)C(=O)CCC3)cc1 | 19.3% |
| Oc1ccccc1N=Cc1c(O)ccc2ccccc12 | 56.9% (active) |
| COCCn1c(N)c(C(=O)NCc2cccs2)c2nc3ccccc3nc21 | -23.2% |
| Cc1[nH]n(-c2ccccc2)c(=O)c1/C=N/N(C)c1ccccc1 | 73% (active) |
| Cc1cc2n(n1)SC(Nc1cccc3ccccc13)N2 (centres undefined) | 14% |
| COc1ccc(NC(=O)N2c3ccc(OC)cc3C(C)=CC2(C)C)cc1 | 28.1% |
| O=C(Nc1ccccc1)Nc1ccno1 | -7.1% |
| Cc1ccccc1N=Cc1cccc(O)c1O | 33.2% |
| Cc1ccc(NC(=S)Nc2cccc3ccccc23)cc1 | 19.1% |
| Cc1ccc(NC(=S)Nc2cccc3ccccc23)cc1F | 3.1% |
| CC(NC(=O)Nc1ccc(O)cc1)(C(F)(F)F)C(F)(F)F | 1.3% |
| COc1ccc(N2C(=O)[C@@H]3[C@H](C2=O)[C@H]2c4ccccc4C=CN2[C@@H]3C(C)=O)cc1 | 53.6% (active) |
| CN(C)c1cccc2cccc(N(C)C)c12 | 3.1% |
| N#Cc1c(N2CCN(c3ccc(F)cc3)CC2)nc(N)c2c(N)nc3c(c12)CC(=O)N3C1CC1 | 37.6% |
| Nc1c(N2CCOCC2)cc(Cl)c2nonc12 | -2.8% |
| Cc1ccc(-n2c(-c3cc(-c4ccco4)[nH]n3)n[nH]c2=S)c(Br)c1 | 57% (active) |
| COC(=O)c1ccccc1-c1ccc(C(c2c(C)[nH][nH]c2=O)c2c(C)[nH][nH]c2=O)o1 | 88.2% (active) |
| Cc1ccoc1C(=O)NCCCNC(=O)c1occc1C | 56.7% (active) |
| Brc1ccc(C2Nc3cccc4cccc(c34)N2)o1 | 69.5% (active) |
| CCOCCCN1CN(Cc2ccco2)CNC1=S | 4.1% |
| Oc1ccc2ccccc2c1C=Nc1ccc(Cl)cn1 | 26.1% |
